In the library only some 1.3% were active in any assay of this set; here they are far more common.
LYPLA1 counter – blocks human lysophospholipase 1, a PME1 counter-screen; AID 2174; inhibition, % at 5.9 µM; O75608; recombinant LYPLA1, FP-Rh probe fluorescence polarization; 320,000 compounds, 0.16% hits;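 active = inhibition above the mean of all tested compounds plus 3 SD, set per campaign, cut at about 14% in these data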;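 also: inhibitors block serine hydrolase probe labeling of LYPLA1 so polarization falls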
PME-1 primary – blocks human protein phosphatase methylesterase 1. Q9Y570. recombinant PME-1, FP-Rh probe fluorescence polarization. inhibition, % at 5.9 µM. 320,000 compounds, 0.53% hits;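 active = inhibition above the campaign mean of all compounds plus 3 SD, cut at about 26% in these data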;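 also: competitive labeling of PME-1 active site by serine hydrolase directed probe; inhibitors block probe labeling so polarization falls and inhibition rises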
Fam108B counter – Fam108B inhibition, counter-screen for RBBP9 inhibitors | recombinant Fam108B, FP-Rh probe fluorescence polarization | inhibition, % at 9.51 µM | 300,000 compounds, 0.33% hits | AID 1947;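 active = inhibition above the screen mean inhibition plus 3 SD, computed separately per campaign, cut at about 18% in these data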;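 also: inhibitors lower polarization as less probe binds the enzyme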
PREPL inh – inhibitors of human prolyl oligopeptidase-like enzyme PREPL; inhibition, % at 5.96 µM; AID 2751; recombinant PREPL, fluorescence polarization activity-based probe; 320,000 compounds, 0.68% hits; Q4J6C6
LYPLA2 inh – blocks human lysophospholipase 2, a PME1 counter-screen; O95372; recombinant LYPLA2, FP-Rh probe fluorescence polarization; inhibition, % at 5.9 µM; 320,000 compounds, 0.38% hits;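 active = inhibition above the screen-wide mean plus 3 SD, limit set per campaign, cut at about 26% in these data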
Target sequence (O95372 whole entry, looked up): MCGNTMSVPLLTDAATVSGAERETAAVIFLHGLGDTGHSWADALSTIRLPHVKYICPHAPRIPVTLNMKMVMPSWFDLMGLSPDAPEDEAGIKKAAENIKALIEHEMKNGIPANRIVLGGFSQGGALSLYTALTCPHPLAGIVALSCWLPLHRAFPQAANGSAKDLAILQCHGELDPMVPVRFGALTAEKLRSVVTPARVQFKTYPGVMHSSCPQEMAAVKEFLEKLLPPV
PREPL inh cf – confirmation of human PREPL enzyme inhibitors; shares compounds with PREPL inh; recombinant PREPL, fluorescence polarization activity probe; AID 2803; inhibition, % at 5.96 µM; 2,000 compounds, 67% hits
A number is an active result; - = inactive; . = no result shown. Rule as the data show it, unless noted: active = inhibition above about 43%; inactive = the rest.

SMILES	LYPLA1 counter	PME-1 primary	Fam108B counter	PREPL inh	LYPLA2 inh	PREPL inh cf
Cc1ccccc1OCCC(=O)OCC(=O)Nc1c(F)cccc1F	-	-	-	-	-	.
CN1CCN(c2ccc(NC(=O)c3ccc(C(F)(F)F)cc3)cn2)CC1	-	-	-	-	-	.
O=S(=O)(c1ccccc1Br)N1CCC(O)(c2cccnc2)CC1	-	-	-	-	-	.
Cc1ccc(SCc2nc3ccccc3n2CC(=O)Nc2c(C)cccc2C)cc1	-	-	-	-	-	.
CCN1/C(=C/c2ccc3cc(C)ccc3[n+]2CC)Sc2ccccc21	-	-	-	65	-	57
OCCN1CCN(CCCN2c3ccccc3Sc3ccc(Cl)cc32)CC1	-	-	-	48	-	-
Cc1ccc(Nc2c([N+](=O)[O-])ccc3nonc23)cc1C	-	-	-	-	-	.
OCCC1CN(Cc2cc(F)ccc2-n2cccn2)CCN1Cc1ccc(F)cc1 (centres undefined)	-	-	-	-	-	.
COc1cc(C(=O)NC(=S)Nc2ccc(N3CCCC3)cc2)cc(OC)c1OC	-	-	-	69	-	46
C/C(=N\NC(=O)c1cccc(N/N=C(\C)c2ccncc2)c1)c1ccncc1	-	-	-	51.9	-	-
COc1ccc2c(/C=N/Nc3ccc(C(=O)O)cc3)c[nH]c2c1	-	-	-	56	-	-
O=C(/C=C/c1ccccc1)c1ccc2c(c1)OCO2	-	-	-	-	-	.
Oc1nc(Nc2ccccc2)sc1/C=C1\C=Nc2ccccc21	-	44.4	-	58.8	-	62.8
NCCCC[C@@H]1NC(=O)[C@H](CCC(=O)O)NC(=O)c2cc([N+](=O)[O-])cc(I)c2SC[C@@H](C(=O)NCC(N)=O)NC1=O	-	-	-	-	-	.
Cc1ccc(NC(=O)CN2C(=O)S/C(=C\c3ccc(C(=O)O)cc3)C2=O)cc1	-	-	-	-	-	.
COc1ccc(Cl)cc1C(=O)Nc1ccc(NC(C)=O)cc1	-	-	-	-	-	.
Cc1ccc(-c2csc(N3CCN(c4cc5c(cc4Cl)nc(-c4ccncc4)n5CCN4CCCCC4)CC3)n2)cc1	-	-	-	45	-	-
Cn1c(=O)[nH]c(=O)c2c1nc(CN1CCN(c3cccc(Cl)c3)CC1)n2CCN1CCOCC1	-	-	-	46.3	-	-
CC(C)OC(=O)c1cc2c(ccn2C)n1CC(=O)N1CCC(Cc2ccccc2)CC1	-	-	-	43.9	-	-
Cc1nc2ccccn2c1-c1csc(NCc2ccco2)n1	-	-	-	-	-	.
O=C(Nc1ccc(NS(=O)(=O)c2ccccc2)cc1)c1ccccc1Cl	.	.	.	-	.	.
CN(CC1CCOCC1)C(=O)CC1C(=O)NCCN1CC1CCCCC1 (centres undefined)	-	-	-	-	-	.
N#CCCN(C(=O)COC(=O)CSc1ccc(Cl)cc1)c1ccccc1	.	.	.	49.8	.	-
CCOC(=O)c1ccc(N2C(=O)c3n[nH]c(C)c3C2c2ccc(OC)cc2)cc1 (centres undefined)	-	-	-	-	-	.
Cc1c(C#N)c(N=CN(C)C)c(C(=O)c2ccc(Br)cc2)n1-c1ccc(Cl)cc1	-	-	-	48.3	-	53.2
SMILES	LYPLA1 counter	PME-1 primary	Fam108B counter	PREPL inh	LYPLA2 inh	PREPL inh cf
COc1cc(O)c(C(CC(=O)N2CCN(c3ccccc3)CC2)c2ccc(N(C)C)cc2)c(OC)c1 (centres undefined)	-	-	-	54	-	48
O=C1c2cc(O)c(O)cc2S(=O)(=O)C1c1ccccc1 (centres undefined)	-	-	-	-	-	.
COc1cc(/C=C(\C#N)C(=O)c2ccc(O)c(O)c2)cc(I)c1O	-	-	-	56	-	-
O=C([O-])c1ccccc1-[n+]1c(-c2ccccc2)cc(-c2ccccc2)cc1-c1ccccc1	-	-	-	56	-	46
CC1(OC(=O)C2CCCC2)C(=O)C=C2C=C(c3ccsc3)N(CC3CC3)C=C2C1=O (centres undefined)	-	-	-	43.3	-	-
CN(C)CCc1cc2c(c3c1ccc1ccccc13)OCO2	-	-	-	67.8	-	59.1
CC(C)(C)[C@H]1COC(=O)CCCC/C=C\C[C@H](CC(=O)NCCO)C(=O)N1	.	.	.	-	.	.

From PubChem
